Shown are actives, neighbours in structure and some others; about 4.8% of the full set was active somewhere.
DAX1 inh-1 = inhibitors of DAX1 repression of SF-1 activated StAR promoter | HEK293T StAR-luciferase reporter, SF-1/DAX-1 repression relief | inhibition, % at 6.8 µM | actives 1.1% (n = 370,000);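 active = inhibition above the mean over all tested compounds plus 3 SD, cut at about 3.6% in these data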;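 note: 0% = DAX-1 cells with DMSO and 100% = cells lacking DAX-1 with DMSO; higher inhibition means more luminescence from relief of DAX-1 repression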
hgDAF12 agonist = activates the H. glycines DAF-12 receptor ligand-binding domain | HEK293 GAL4-hgDAF12 UAS-luciferase reporter, agonist luminescence; normalized to butyrate control | activation, % at 6.8 µM | actives 1.8% (n = 370,000) | AID 687014;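 active = activation above a cutoff set at the mean of all screened compounds plus 3 SD, cut at about 10% in these data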;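 note: 0% = DMSO wells and 100% = sodium butyrate wells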
SMARCA2 activ = activators of SMARCA2 function. MG213 cells, MMTV-luciferase reporter, dexamethasone, overnight. activation, % at 9.1 µM. actives 1% (n = 370,000). AID 652017; in the data active = activation above about 7.8%;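 note: 0% = vehicle wells and 100% = reference activator wells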
DAX1 inh-2 = inhibitors of human orphan nuclear receptor DAX1 (NR0B1); P51843; HEK293 Gal4-DAX1 luciferase reporter, luminescence; inhibition, % at 6.75 µM; actives 0.99% (n = 340,000); AID 504766;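 active = inhibition above the mean over all tested compounds plus 3 SD, cut at about 4.2% in these data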;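 note: 0% = DAX1-transfected cells with DMSO and 100% = empty-vector control cells with DMSO; inhibition shows as a rise in luminescence from relieved DAX1 repression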
Target sequence (P51843 207-470 limits assumed): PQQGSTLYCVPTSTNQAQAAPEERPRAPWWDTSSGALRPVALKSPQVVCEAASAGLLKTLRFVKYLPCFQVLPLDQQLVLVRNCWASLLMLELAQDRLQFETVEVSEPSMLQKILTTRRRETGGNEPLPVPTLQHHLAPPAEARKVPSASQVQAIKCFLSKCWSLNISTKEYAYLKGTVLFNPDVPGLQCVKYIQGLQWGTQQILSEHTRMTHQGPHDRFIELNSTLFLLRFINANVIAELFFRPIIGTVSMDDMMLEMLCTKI
hcDAF-12 act = activators of H. contortus DAF-12 nuclear receptor | HEK293 hcDAF-12 lit1-tk-luc reporter, luminescence; 0% DMSO, 100% Δ7-dafachronic acid | activation, % at 6.8 µM | actives 1.4% (n = 370,000) | AID 652067;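 active = activation above the mean of all tested compounds plus 3 SD, cut at about 5.5% in these data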;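 note: 100% = response to 3 µM Δ7-dafachronic acid high control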
ssDAF-12 act = activates DAF-12 receptor from parasite S. stercoralis; HEK293 ssDAF-12/GRIP1 lit1-tk-luc reporter, luminescence; % of 3 µM dafachronic acid response; activation, % at 6.8 µM; actives 1% (n = 370,000);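 active = activation above the mean over all tested compounds plus 3 SD, cut at about 0.9% in these data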;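 note: 0% = DMSO-only wells and 100% = 3 µM delta7-dafachronic acid wells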
DAX1 conf = confirmation of human DAX1 (NR0B1) inhibitors | shares compounds with DAX1 inh-1 | HEK293T StAR-promoter luciferase reporter, SF-1/DAX-1 repression | inhibition, % at 6.8 µM | actives 87% (n = 2,400);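 active = inhibition above the average of every tested compound plus 3 SD, cut at about 3.8% in these data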;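 note: 0% = DAX-1 cells with DMSO and 100% = no DAX-1 control cells with DMSO; active compounds raise luminescence by relieving repression of the StAR reporter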
Target sequence (P51843 whole entry, looked up): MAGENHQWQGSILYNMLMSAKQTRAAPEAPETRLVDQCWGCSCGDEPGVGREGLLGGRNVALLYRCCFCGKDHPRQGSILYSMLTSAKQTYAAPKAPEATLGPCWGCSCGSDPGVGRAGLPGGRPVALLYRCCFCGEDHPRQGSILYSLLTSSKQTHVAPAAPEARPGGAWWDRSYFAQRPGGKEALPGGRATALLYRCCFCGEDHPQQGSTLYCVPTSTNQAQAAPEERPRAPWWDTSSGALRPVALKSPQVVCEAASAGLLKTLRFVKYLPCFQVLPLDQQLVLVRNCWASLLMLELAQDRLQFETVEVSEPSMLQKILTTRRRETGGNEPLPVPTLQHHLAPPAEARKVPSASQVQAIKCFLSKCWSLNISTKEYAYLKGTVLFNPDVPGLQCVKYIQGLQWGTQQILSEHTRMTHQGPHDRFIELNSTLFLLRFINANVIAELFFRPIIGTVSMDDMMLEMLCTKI
SF1 AF2mut Luc = counter-screen for DAX1 inhibitors: nonselective inhibitors with SF-1 AF2 mutant. inhibition, % at 6.8 µM. AID 652136. actives 78% (n = 2,400). HEK293 StAR-luciferase, luminescence. shares compounds with DAX1 inh-1;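 active = inhibition above the mean of all tested compounds plus 3 SD, cut at about 3% in these data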;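 note: 0% = DAX-1 transfected cells with DMSO and 100% = cells without DAX-1 with DMSO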
* marks the source's active call; other numbers are inactive results.

Results for O=C(O)C1=C(C(=O)Nc2ccc(F)c(Cl)c2)CCCC1 ?
DAX1 inh-1: 1; hgDAF12 agonist: 0; SMARCA2 activ: 0; DAX1 inh-2: 1; hcDAF-12 act: 0; ssDAF-12 act: 0

Results for N#Cc1c(NC(=O)/C=C/c2ccco2)sc2c1CCCC2 ?
DAX1 inh-1: 5.1*; hgDAF12 agonist: 6; SMARCA2 activ: 4; DAX1 inh-2: 2; hcDAF-12 act: 6.2*; ssDAF-12 act: 1; DAX1 conf: 31*; SF1 AF2mut Luc: -6

Results for CC(=O)c1cccc(OCc2cc(C(=O)N(C)CCc3ccccn3)no2)c1 ?
DAX1 inh-1: 0; hgDAF12 agonist: 0; SMARCA2 activ: 1; DAX1 inh-2: 0; hcDAF-12 act: -1; ssDAF-12 act: -1

What do the screens show for `CN(C)c1ccc(/C=N/n2c(-c3ccccc3Br)n[nH]c2=S)cc1`?
DAX1 inh-1: 2; hgDAF12 agonist: 3; SMARCA2 activ: 0; DAX1 inh-2: 0; hcDAF-12 act: 4; ssDAF-12 act: -1

What do the screens show for `COc1cc(/C=C2\SC(=S)N(CCCCC(=O)O)C2=O)ccc1OS(=O)(=O)c1ccc(C)cc1`?
DAX1 inh-1: 5.9*; hgDAF12 agonist: -4; SMARCA2 activ: -2; DAX1 inh-2: 1; hcDAF-12 act: 0; ssDAF-12 act: -1; DAX1 conf: 6.2*; SF1 AF2mut Luc: 5.8*

What do the screens show for `Cc1ccc(-c2nc3c4ccccc4ccn3c2Cc2cccc(F)c2)cc1`?
DAX1 inh-1: 1; hgDAF12 agonist: 2; SMARCA2 activ: 6; hcDAF-12 act: 4; ssDAF-12 act: 0

Results for CCOC1=C2CN(S(=O)(=O)c3ccc(C)cc3)[C@@H](c3cccs3)C[C@H]2[C@H]2C(=O)N(c3ccccc3)C(=O)[C@H]2C1 ?
DAX1 inh-1: 4.5*; hgDAF12 agonist: 1; SMARCA2 activ: -3; hcDAF-12 act: -1; ssDAF-12 act: -1; DAX1 conf: -3; SF1 AF2mut Luc: -1

Results for Cc1ccc(-c2nnn3c2nc(NCCc2ccc(S(N)(=O)=O)cc2)c2ccccc23)cc1 ?
DAX1 inh-1: 0; hgDAF12 agonist: 4; SMARCA2 activ: -2; DAX1 inh-2: 0; hcDAF-12 act: 5.7*; ssDAF-12 act: 0

What do the screens show for `Cc1ccc(OCc2nn3c(C4CCCCC4)nnc3s2)cc1`?
DAX1 inh-1: -1; hgDAF12 agonist: -4; SMARCA2 activ: -6; hcDAF-12 act: -2; ssDAF-12 act: -1

How did COc1ccc(NC(=O)/C=C/c2ccco2)cn1 do in these assays?
DAX1 inh-1: 2; hgDAF12 agonist: 9; SMARCA2 activ: 3; DAX1 inh-2: 0; hcDAF-12 act: 3; ssDAF-12 act: -1

Results for CC(/C=N/NC(=O)c1ccccc1F)=C\c1ccccc1 ?
DAX1 inh-1: 9.2*; hgDAF12 agonist: 12*; SMARCA2 activ: 3; DAX1 inh-2: 1; hcDAF-12 act: 4; ssDAF-12 act: 0; DAX1 conf: 9.9*; SF1 AF2mut Luc: 4.2*

Results for Brc1ccccc1-c1nc2c3ccccc3ncn2n1 ?
DAX1 inh-1: 4.6*; hgDAF12 agonist: 11*; SMARCA2 activ: 1; DAX1 inh-2: 2; hcDAF-12 act: 6.0*; ssDAF-12 act: 0; DAX1 conf: 9.0*; SF1 AF2mut Luc: 6.4*

Results for COC(=O)Nc1ccc(S(=O)(=O)N2CCC(C(=O)NCc3ccc4c(c3)OCO4)CC2)cc1 ?
DAX1 inh-1: 0; hgDAF12 agonist: -2; SMARCA2 activ: -4; DAX1 inh-2: 1; hcDAF-12 act: 0; ssDAF-12 act: -1

How did COc1cccc(C(=O)NCCS(=O)(=O)NC(C)CCc2ccccc2)c1 (centres undefined) do in these assays?
DAX1 inh-1: -1; hgDAF12 agonist: 1; SMARCA2 activ: -1; DAX1 inh-2: -1; hcDAF-12 act: -2; ssDAF-12 act: -1

Results for COC(=O)[C@]12C[C@H](CC(=O)N3CCC(c4ccccc4)CC3)C(=O)N(Cc3ccco3)C1=C[C@H](C1CCCC1)O[C@@H]2C ?
DAX1 inh-1: -1; hgDAF12 agonist: -1; SMARCA2 activ: -4; hcDAF-12 act: -2; ssDAF-12 act: -2

Results for CCc1ccc(C(=O)OCC(=O)N(CCOC)c2c(N)n(Cc3ccccc3)c(=O)[nH]c2=O)cc1 ?
DAX1 inh-1: -1; hgDAF12 agonist: 0; SMARCA2 activ: -1; DAX1 inh-2: -1; hcDAF-12 act: 0; ssDAF-12 act: -1

What do the screens show for `O=C(Nc1ccccc1)/C(=C/c1ccc([N+](=O)[O-])cc1)NC(=O)c1ccco1`?
DAX1 inh-1: 0; hgDAF12 agonist: -2; SMARCA2 activ: 0; DAX1 inh-2: 2; hcDAF-12 act: -1; ssDAF-12 act: -1

How did Cc1cs/c(=N/C(=S)Nc2ccccc2)n1C do in these assays?
DAX1 inh-1: 5.6*; hgDAF12 agonist: 13*; SMARCA2 activ: 1; DAX1 inh-2: 3; hcDAF-12 act: 2; ssDAF-12 act: 0.9*; DAX1 conf: 12*; SF1 AF2mut Luc: 5.8*

Results for Cc1ccc(CONC(=O)c2cccc([N+](=O)[O-])c2)cc1 ?
DAX1 inh-1: -1; hgDAF12 agonist: 3; SMARCA2 activ: -1; DAX1 inh-2: 4.7*; hcDAF-12 act: -1; ssDAF-12 act: -2

Results for CC(=O)Nc1ccc(/C(C)=N/NC(=O)c2ccc(F)cc2)cc1 ?
DAX1 inh-1: 0; hgDAF12 agonist: 5; SMARCA2 activ: 1; DAX1 inh-2: 0; hcDAF-12 act: -1; ssDAF-12 act: -1

Results for COc1ccc(OCc2nc3ccccc3[nH]2)cc1 ?
DAX1 inh-1: 5.7*; hgDAF12 agonist: 10; SMARCA2 activ: 4; DAX1 inh-2: 2; hcDAF-12 act: 2; ssDAF-12 act: 0; DAX1 conf: 13*; SF1 AF2mut Luc: 8.4*

Results for CCCSc1nc2c(cnn2-c2ccccc2)c(=O)n1N ?
DAX1 inh-1: 1; hgDAF12 agonist: 13*; SMARCA2 activ: 4; DAX1 inh-2: 1; hcDAF-12 act: 5.8*; ssDAF-12 act: -1

Results for CCc1ccc(NC(=O)CSc2nc(C)cs2)cc1 ?
DAX1 inh-1: 0; hgDAF12 agonist: 2; SMARCA2 activ: -1; DAX1 inh-2: 2; hcDAF-12 act: 0; ssDAF-12 act: -1

How did Cc1ccnc(NC(=O)CNC(=O)c2sc3ccccc3c2Cl)c1 do in these assays?
DAX1 inh-1: 10*; hgDAF12 agonist: 10; SMARCA2 activ: 2; DAX1 inh-2: 1; hcDAF-12 act: 5; ssDAF-12 act: 0; DAX1 conf: 11*; SF1 AF2mut Luc: 7.2*
